# According to PubChem BioAssay (NCATS):
# Values joined by “and” are separate entries in the source; they are usually repeats but may differ in a detail not shown here. Identical values can stand only once. Records with an inconclusive call do not appear. A call without a number means that no potency is given here. Unmarked numbers belong to inactive results. Active and inactive are the calls of the source. The call rests on the fitted dose curve; in most records, active means well fitted curve in the direction sought with a large enough effect; inconclusive means small, poorly fitted or top-dose-only effect, or another doubt; inactive means no such curve, though single readings can be large; an effect the other way counts as inactive or inconclusive.
# Legend:
# [1] = biological target: Cytochrome P450 3A7 (Homo sapiens) (UniProt P24462); test: Cytochrome P450 family 3 subfamily A member 7 (CYP3A7) small molecule antagonists: luciferase biochemical qHTS assay (AID 1963596); further: nearly all actives have a fitted effect of over 40% in size
# Sequence of Cytochrome P450 3A7 (Homo sapiens) (P24462 whole entry, looked up): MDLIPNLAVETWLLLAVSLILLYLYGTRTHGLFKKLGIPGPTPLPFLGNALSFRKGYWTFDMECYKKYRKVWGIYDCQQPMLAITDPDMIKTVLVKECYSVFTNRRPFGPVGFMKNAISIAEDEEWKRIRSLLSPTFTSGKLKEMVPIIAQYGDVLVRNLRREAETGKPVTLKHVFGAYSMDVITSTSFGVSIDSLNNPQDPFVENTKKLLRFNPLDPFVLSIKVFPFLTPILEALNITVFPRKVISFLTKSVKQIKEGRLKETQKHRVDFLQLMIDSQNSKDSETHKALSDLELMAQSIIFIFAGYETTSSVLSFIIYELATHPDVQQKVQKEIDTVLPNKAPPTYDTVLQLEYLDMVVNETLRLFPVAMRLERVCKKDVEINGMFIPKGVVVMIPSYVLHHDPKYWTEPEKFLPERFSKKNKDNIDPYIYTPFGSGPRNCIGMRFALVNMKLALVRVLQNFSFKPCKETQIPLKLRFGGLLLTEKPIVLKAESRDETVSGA
# Summary of the method: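 In this luminescent screen, enzyme and proluciferin substrate meet test compound for 10 min before NADPH regeneration solution drives a 1 h room-temperature reaction; detection reagent halts turnover and luminescence is read 20 min later.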
# [2] = Viability qHTS for spleen associated tyrosine kinase inhibitor (SYKi) drug resistant MV4-11 cells (AID 1963824); further: nearly all actives have a fitted effect of over 35% in size; further: potency means the concentration at half of the fitted maximal effect
# Summary of the method: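 CellTiter-Glo luminescence, read 10 min after reagent addition, reports viability after a 72 hr compound exposure. Cells are an MV4-11 line made resistant to SYK inhibition, seeded at 500 per well onto compound-containing plates.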
# [3] = Cellular viability qHTS for adrenocortical cancer (ACC) cell line SW-13 (AID 1963989); conditions: SW-13 ACC cells viability, CellTiter-Glo, 48 h; activity (max response): hits give low values; further: nearly all actives have a fitted effect of over 65% in size; further: potency means the concentration at half of the fitted maximal effect;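 on activity (max response): cells grown in serum-free medium with ITS supplement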
# Summary of the method: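 Viability was read as CellTiter-Glo luminescence after 48 h compound treatment (up to 46 uM final) of SW-13 cells grown serum-free; titration curves were fit with a four-parameter logistic model to give IC50 and efficacy.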
# [4] = Cellular viability qHTS for adrenocortical cancer (ACC) cell line NCI-H295R (AID 1963990); further: nearly all actives have a fitted effect of over 60% in size; further: potency means the concentration at half of the fitted maximal effect
# Summary of the method: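 CellTiter-Glo ATP luminescence, read 48 h after compound addition, measured viability of NCI-H295R adrenocortical cells grown serum-free with ITS. Final concentrations spanned up to 46 uM. Data normalized to DMSO and doxorubicin, fitted for IC50 and maximal response.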
Compound,Potency [1],Potency [2],activity (max response) [3] [%],Potency [4],Potency [3]
Cc1nc2n(c(=O)c1CCN1CCC(c3noc4cc(F)ccc34)CC1)CCC[C@H]2O,inactive,inactive,4.14,inactive,–
CC(C)c1c2cc(-c3ccnc(NC4CCC(NC5CCOCC5)CC4)n3)ccc2nn1C (stereo not given),inactive,116 nM (active) and 83.3 nM (active),–,447 nM (active),282 nM (active)
OC1(c2ccc(Cl)cc2)CCNCC1,inactive,inactive,11.1,inactive,–
CC(=O)OC(C)C[N+](C)(C)C (stereo not given),inactive,inactive,-1.07,inactive,–
CCCCCC(C)N (stereo not given),inactive,inactive,17.9,inactive,–
NC(=O)CCCCC1CCSS1 (stereo not given),inactive,inactive,9.98,inactive,–
COCCc1ccc(OCC2CO2)cc1 (stereo not given),inactive,inactive,-2.52,inactive,–
O=C1OC(OC(=O)c2cccnc2Nc2cccc(C(F)(F)F)c2)c2ccccc21 (stereo not given),inactive,inactive,6.27,inactive,–
Cc1ncc(CO)c(C=O)c1O,inactive,inactive,-2.89,inactive,–
CCCCCCCCCCCCCCCCCC(=O)O,inactive,inactive,18.1,inactive,–
